# In PubChem BioAssay (EPA / NIEHS):
# Where “and” joins values, the source holds several entries; their conditions need not be identical. Equal entries are not always repeated. Some structures have more than one record in an assay (separate samples or runs), and their calls can disagree. Calls of active or inactive are those of the source. How the source made its calls: active means hit-call score of the fitted dose curve at least 0.9, where 1 is the maximum; inactive means score below 0.9.
# What was measured:
# [1] = ATG_GLI_CIS: Attagene CIS-FACTORIAL HepG2 Assay for human Zinc Finger Protein GLI1 (AID 2282945); conditions: HepG2, Attagene cis-factorial reporter mRNA, GLI element; actives raise or lower the signal
# In short: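 Transiently transfected HepG2 cells report endogenous transcription factor activity via cis-element-driven reporter units. After 24 h compound exposure, reporter mRNA was measured by RT-PCR with capillary electrophoresis; bidirectional fitting against DMSO baseline.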
# [2] = target: Bile acid receptor (Homo sapiens) (UniProt Q96RI1); assay: ATG_IR1_CIS: Attagene CIS-FACTORIAL HepG2 Assay for human Nuclear Receptor Subfamily 1 Group H Member 4 (NR1H4), IR1 submotif (AID 2282946); conditions: IR1 reporter transcription, actives raise or lower the signal
# In short: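 HepG2 cells transiently transfected with multiple cis-promoter-driven reporter units to measure endogenous transcription factor activity; 24 h exposure. Reporter mRNA read by RT-PCR, FAM labelling, HpaI digestion and capillary electrophoresis. Bidirectional fit versus DMSO.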
# [3] = ATG_ISRE_CIS: Attagene CIS-FACTORIAL HepG2 Assay for human Interferon Regulatory Factor 1 (IRF1) binding to an Interferon-Stimulated Response Element (ISRE) (AID 2282948); conditions: HepG2 ISRE cis-reporter (Attagene), mRNA transcription readout; actives raise or lower the signal
# In short: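 Quantitation relies on labelled RT-PCR fragments separated by capillary electrophoresis. Human HepG2 cells bearing cis-promoter reporter constructs were treated 24 h; DMSO served as baseline for bidirectional fitting.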
# [4] = ATG_M_32_CIS: Attagene CIS-FACTORIAL HepG2 Assay for M32 Transcription Factor (Internal Marker) (AID 2282949); conditions: HepG2 Attagene cis-factorial M32 reporter, mRNA; actives raise or lower the signal;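 further: background control marker of the multiplexed CIS panel rather than a real target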
# In short: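 Fluorescent capillary electrophoresis peaks of HpaI-digested, FAM-labelled RT-PCR reporter products give the signal. Source: transiently transfected human liver HepG2 cells, 24 h after chemical dosing; bidirectional fitting against DMSO.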
# [5] = ATG_M_06_CIS: Attagene CIS-FACTORIAL HepG2 Assay for M06 Transcription Factor (Internal Marker) (AID 2282950); conditions: HepG2 Attagene CIS-FACTORIAL M06 internal marker reporter; actives raise or lower the signal
# In short: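 HepG2 liver cells, 24 h exposure. Reporter transcripts from transfected cis-element constructs quantified by RT-PCR/capillary electrophoresis fluorescence. Bidirectional curve fit against DMSO.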
# [6] = target: Hypoxia-inducible factor 1-alpha (Homo sapiens) (UniProt Q16665); assay: ATG_HIF1a_CIS: Attagene CIS-FACTORIAL HepG2 Assay for human Hypoxia Inducible Factor 1 (HIF1A) (AID 2282951); conditions: HepG2 Attagene cis-factorial HIF1a reporter transcription; actives raise or lower the signal
# In short: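 In this multiplexed cell assay, HepG2 cells bearing transfected cis reporters are dosed for 24 h and reporter mRNA is read by RT-PCR plus capillary electrophoresis; signal increases and decreases are both scored against DMSO.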
# [7] = target: Hepatocyte nuclear factor 6 (Homo sapiens) (UniProt Q9UBC0); assay: ATG_HNF6_CIS: Attagene CIS-FACTORIAL HepG2 Assay for human Hepatocyte Nuclear Factor 6 (HNF6) (AID 2282952); conditions: HepG2 Attagene cis-factorial HNF6 reporter transcription; actives raise or lower the signal
# In short: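 HepG2, transient MRTU transfection (cis promoters); 24 h chemical exposure; total RNA → oligo(dT) RT → PCR → 6-FAM labelling → HpaI cut → CE; bidirectional fit vs DMSO.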
# [8] = target: Heat shock factor protein 1 (Homo sapiens) (UniProt Q00613); assay: ATG_HSE_CIS: Attagene CIS-FACTORIAL HepG2 Assay for human Heat Shock Transcription Factor 1 (HSE) (AID 2282953); conditions: HepG2 HSE cis-reporter, Attagene RNA transcription; actives raise or lower the signal
# In short: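 Endogenous transcription factor activity captured via cis-promoter reporter units transfected into HepG2; treatment lasted 24 h. Fluorescence intensity of reporter fragments analysed with bidirectional curve fitting, DMSO baseline.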
# [9] = ATG_MRE_CIS: Attagene CIS-FACTORIAL HepG2 Assay for human Metal Responsive Element (MRE) (AID 2282954); conditions: HepG2 MRE cis-reporter transcription, Attagene multiplex; actives raise or lower the signal
# In short: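 HepG2 cells transiently transfected with cis-element-driven reporter units; mRNA measured 24 h after dosing. Reporter transcripts quantified by RT-PCR, FAM labelling, HpaI digestion and capillary electrophoresis; bidirectional fit versus DMSO.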
# [10] = target: Paired box protein Pax-6 (Homo sapiens) (UniProt P26367); assay: ATG_Pax6_CIS: Attagene CIS-FACTORIAL HepG2 Assay for human Paired Box 6 (PAX6) (AID 2282956); conditions: HepG2 CIS-FACTORIAL PAX6 reporter transcription, RNA readout; actives raise or lower the signal
# In short: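 After twenty-four hours of chemical exposure, transfected HepG2 cells are harvested for RNA. Cis-promoter reporter transcripts are amplified, fluorescently labelled and sized by capillary electrophoresis, with gain and loss of signal scored against DMSO.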
# [11] = ATG_PXRE_CIS: Attagene CIS-FACTORIAL HepG2 Assay for human Pregnane X Receptor Element (PXRE) (AID 2282957); conditions: HepG2 Attagene CIS-FACTORIAL PXRE reporter, mRNA; actives raise or lower the signal
# In short: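 Transfect HepG2 with MRTUs (cis promoter elements); dose chemical, incubate 24 h; isolate RNA, RT with oligo(dT), PCR, 6-FAM label, HpaI cut, CE. Gain/loss fit vs DMSO.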
# [12] = ATG_PPRE_CIS: Attagene CIS-FACTORIAL HepG2 Assay for human Peroxisome Proliferator-activated Response Element (PPRE) (AID 2282958); conditions: HepG2 PPRE cis-element reporter, Attagene transcription factor profiling; actives raise or lower the signal
# In short: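 Multiplexed reporter transcription units under cis-regulatory promoters were transfected into HepG2 cells to capture endogenous factor activity. A 24 h incubation preceded RNA isolation and fluorescent RT-PCR fragment analysis.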
# [13] = ATG_Sox_CIS: Attagene CIS-FACTORIAL HepG2 Assay for human SRY-box transcription factor (SOX) (AID 2282960); conditions: HepG2 Attagene cis-factorial SOX reporter, mRNA; actives raise or lower the signal
# In short: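 After 24 h of chemical treatment, transfected HepG2 reporter cells are lysed for total RNA. Transcript levels come from RT-PCR with labelled primer extension and capillary electrophoresis, analysed bidirectionally versus DMSO.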
# [14] = target: Transcription factor Sp1 (Homo sapiens) (UniProt P08047); assay: ATG_Sp1_CIS: Attagene CIS-FACTORIAL HepG2 Assay for human Specificity Protein 1 (Sp1) (AID 2282961); conditions: HepG2 Sp1 cis-reporter transcription, actives raise or lower the signal
# In short: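 Sp1-driven reporter mRNA, read as capillary electrophoresis fluorescence after RT-PCR, in transiently transfected HepG2 cells dosed for 24 h; signal change in either direction relative to DMSO.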
# [15] = ATG_SREBP_CIS: Attagene CIS-FACTORIAL HepG2 Assay for human Sterol Regulatory Element Binding (SREBP) (AID 2282962); conditions: HepG2 Attagene cis-factorial SREBP reporter, mRNA; actives raise or lower the signal
# In short: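 Twenty-four hours after chemical dosing of transfected HepG2 cultures, reporter RNA was converted to cDNA, amplified, end-labelled with 6-FAM and resolved by capillary electrophoresis. Responses were fitted relative to DMSO.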
# [16] = ATG_TA_CIS: Attagene CIS-FACTORIAL HepG2 Assay for human TA Basal Promoter (AID 2282964); conditions: HepG2 Attagene CIS-factorial TA basal promoter reporter; actives raise or lower the signal
# In short: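 Fluorescence from labelled RT-PCR reporter fragments, separated by capillary electrophoresis, gives the signal. Cells: HepG2 transiently carrying multiple reporter units, 24 h chemical dosing. Gain or loss relative to DMSO.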
# [17] = ATG_GRE_CIS: Attagene CIS-FACTORIAL HepG2 Assay for human Glucocorticoid Response Elements (GRE) (AID 2282947); conditions: HepG2 GRE cis-reporter, Attagene multiplex mRNA; actives raise or lower the signal
# In short: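 Transiently transfected HepG2 cells carrying GRE cis-reporter units (endogenous TF activity) dosed 24 h; reporter mRNA quantified by RT-PCR, 6-FAM labelling, HpaI digestion and capillary electrophoresis. Bidirectional fit versus DMSO baseline.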
# [18] = ATG_PBREM_CIS: Attagene CIS-FACTORIAL HepG2 Assay for human Phenobarbital-responsive Enhancer Module (PBREM) (AID 2282955); conditions: HepG2 PBREM cis-reporter, Attagene multiplexed transcription; actives raise or lower the signal
# In short: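 After a 24 h incubation with test chemical, transfected HepG2 cells yield total RNA; reporter-specific RT-PCR products are fluorescently labelled, HpaI-digested and resolved by capillary electrophoresis against ROX size standards.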
# [19] = target: Signal transducer and activator of transcription 3 (Homo sapiens) (UniProt P40763); assay: ATG_STAT3_CIS: Attagene CIS-FACTORIAL HepG2 Assay for human Signal Transducer and Activator of Transcription 3 (STAT3) (AID 2282963); conditions: HepG2, Attagene cis-factorial STAT3 reporter transcription; actives raise or lower the signal
# In short: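 HepG2 cells transiently transfected with multiple cis-element-driven reporter units report endogenous transcription factor activity. After 24 h compound exposure, reporter mRNA is measured by RT-PCR, 6-FAM labelling, HpaI digestion and capillary electrophoresis. Fitted bidirectionally versus DMSO.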
# Sequence of Paired box protein Pax-6 (Homo sapiens) (P26367 whole entry, looked up): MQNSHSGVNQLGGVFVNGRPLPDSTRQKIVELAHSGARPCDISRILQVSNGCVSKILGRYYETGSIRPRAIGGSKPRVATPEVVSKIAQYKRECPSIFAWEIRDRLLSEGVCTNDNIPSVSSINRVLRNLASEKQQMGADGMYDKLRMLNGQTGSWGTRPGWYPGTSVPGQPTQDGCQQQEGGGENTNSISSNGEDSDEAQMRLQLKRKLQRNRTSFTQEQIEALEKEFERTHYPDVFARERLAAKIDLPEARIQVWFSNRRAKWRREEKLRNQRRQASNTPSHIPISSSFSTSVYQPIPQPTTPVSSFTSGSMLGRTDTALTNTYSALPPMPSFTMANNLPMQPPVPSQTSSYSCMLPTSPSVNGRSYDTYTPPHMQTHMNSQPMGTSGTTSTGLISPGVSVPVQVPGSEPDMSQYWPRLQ
# Sequence of Hypoxia-inducible factor 1-alpha (Homo sapiens) (Q16665 whole entry, looked up): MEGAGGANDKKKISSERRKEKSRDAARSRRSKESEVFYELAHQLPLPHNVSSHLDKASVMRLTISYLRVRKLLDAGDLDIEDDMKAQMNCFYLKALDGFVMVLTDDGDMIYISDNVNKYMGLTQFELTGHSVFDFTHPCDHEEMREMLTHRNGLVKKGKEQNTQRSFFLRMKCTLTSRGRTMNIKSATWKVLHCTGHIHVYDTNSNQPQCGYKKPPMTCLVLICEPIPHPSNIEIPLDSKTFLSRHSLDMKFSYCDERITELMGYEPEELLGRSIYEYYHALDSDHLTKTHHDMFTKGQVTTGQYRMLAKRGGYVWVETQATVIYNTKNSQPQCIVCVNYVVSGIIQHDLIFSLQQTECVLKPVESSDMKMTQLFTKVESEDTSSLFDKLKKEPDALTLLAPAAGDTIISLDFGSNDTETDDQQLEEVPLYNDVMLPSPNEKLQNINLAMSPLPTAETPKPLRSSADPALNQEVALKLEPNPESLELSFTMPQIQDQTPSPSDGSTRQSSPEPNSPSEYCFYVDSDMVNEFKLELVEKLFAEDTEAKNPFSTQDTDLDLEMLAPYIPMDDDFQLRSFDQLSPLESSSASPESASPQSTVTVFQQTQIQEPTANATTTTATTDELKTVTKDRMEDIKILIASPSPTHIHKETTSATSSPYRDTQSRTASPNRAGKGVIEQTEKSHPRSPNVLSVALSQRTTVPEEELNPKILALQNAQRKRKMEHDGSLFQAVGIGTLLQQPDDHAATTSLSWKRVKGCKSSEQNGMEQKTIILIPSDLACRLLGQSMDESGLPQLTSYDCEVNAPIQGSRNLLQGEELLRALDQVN
# Sequence of Heat shock factor protein 1 (Homo sapiens) (Q00613 whole entry, looked up, the tested form may be a part): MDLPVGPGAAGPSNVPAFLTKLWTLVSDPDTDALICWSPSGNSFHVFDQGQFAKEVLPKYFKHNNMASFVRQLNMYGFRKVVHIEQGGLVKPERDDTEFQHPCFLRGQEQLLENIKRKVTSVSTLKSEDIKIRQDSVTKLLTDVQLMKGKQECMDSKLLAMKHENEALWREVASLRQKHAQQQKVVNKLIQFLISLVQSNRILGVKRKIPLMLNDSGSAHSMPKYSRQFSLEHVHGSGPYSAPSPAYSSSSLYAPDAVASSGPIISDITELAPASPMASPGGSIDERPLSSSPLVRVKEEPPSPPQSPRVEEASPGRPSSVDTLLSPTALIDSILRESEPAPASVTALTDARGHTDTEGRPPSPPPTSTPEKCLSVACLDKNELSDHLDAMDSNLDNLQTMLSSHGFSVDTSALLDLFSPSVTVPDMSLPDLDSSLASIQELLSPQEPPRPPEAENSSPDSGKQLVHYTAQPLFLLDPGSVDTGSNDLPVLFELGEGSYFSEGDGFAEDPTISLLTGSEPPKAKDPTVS
# Sequence of Transcription factor Sp1 (Homo sapiens) (P08047 whole entry, looked up): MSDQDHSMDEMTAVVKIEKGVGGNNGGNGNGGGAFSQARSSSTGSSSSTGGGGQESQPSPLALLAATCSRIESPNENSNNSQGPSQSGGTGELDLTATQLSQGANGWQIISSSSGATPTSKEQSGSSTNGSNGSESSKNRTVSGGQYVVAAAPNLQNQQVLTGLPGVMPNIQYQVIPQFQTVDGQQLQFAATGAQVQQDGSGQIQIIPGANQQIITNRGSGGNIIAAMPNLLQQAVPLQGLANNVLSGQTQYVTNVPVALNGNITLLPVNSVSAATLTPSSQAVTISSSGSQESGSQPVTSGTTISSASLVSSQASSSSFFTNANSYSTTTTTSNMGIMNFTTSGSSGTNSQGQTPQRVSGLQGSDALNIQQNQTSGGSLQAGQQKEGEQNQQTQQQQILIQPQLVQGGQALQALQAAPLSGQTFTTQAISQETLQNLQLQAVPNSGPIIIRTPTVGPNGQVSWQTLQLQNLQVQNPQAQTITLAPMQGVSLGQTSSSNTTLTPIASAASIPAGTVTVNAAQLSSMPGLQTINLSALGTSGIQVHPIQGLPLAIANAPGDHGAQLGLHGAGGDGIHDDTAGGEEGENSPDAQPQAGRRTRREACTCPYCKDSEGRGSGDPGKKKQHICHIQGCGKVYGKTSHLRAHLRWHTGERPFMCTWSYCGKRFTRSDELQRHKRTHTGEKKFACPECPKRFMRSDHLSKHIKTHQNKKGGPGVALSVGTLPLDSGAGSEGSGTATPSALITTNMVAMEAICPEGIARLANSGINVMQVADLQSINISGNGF
# Sequence of Hepatocyte nuclear factor 6 (Homo sapiens) (Q9UBC0 whole entry, looked up): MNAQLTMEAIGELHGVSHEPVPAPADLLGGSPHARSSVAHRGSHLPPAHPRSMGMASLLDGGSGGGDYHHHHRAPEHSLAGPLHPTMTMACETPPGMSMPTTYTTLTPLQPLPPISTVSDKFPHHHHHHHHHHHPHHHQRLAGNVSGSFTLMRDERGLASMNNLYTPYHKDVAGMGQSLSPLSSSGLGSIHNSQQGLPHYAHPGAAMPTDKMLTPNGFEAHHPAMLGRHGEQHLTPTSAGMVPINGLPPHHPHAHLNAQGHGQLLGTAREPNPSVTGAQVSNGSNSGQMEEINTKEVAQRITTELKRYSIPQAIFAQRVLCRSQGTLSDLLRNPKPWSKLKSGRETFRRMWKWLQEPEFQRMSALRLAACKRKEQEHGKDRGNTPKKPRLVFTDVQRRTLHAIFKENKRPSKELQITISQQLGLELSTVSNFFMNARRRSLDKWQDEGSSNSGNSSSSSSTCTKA
# Sequence of Bile acid receptor (Homo sapiens) (Q96RI1 whole entry, looked up): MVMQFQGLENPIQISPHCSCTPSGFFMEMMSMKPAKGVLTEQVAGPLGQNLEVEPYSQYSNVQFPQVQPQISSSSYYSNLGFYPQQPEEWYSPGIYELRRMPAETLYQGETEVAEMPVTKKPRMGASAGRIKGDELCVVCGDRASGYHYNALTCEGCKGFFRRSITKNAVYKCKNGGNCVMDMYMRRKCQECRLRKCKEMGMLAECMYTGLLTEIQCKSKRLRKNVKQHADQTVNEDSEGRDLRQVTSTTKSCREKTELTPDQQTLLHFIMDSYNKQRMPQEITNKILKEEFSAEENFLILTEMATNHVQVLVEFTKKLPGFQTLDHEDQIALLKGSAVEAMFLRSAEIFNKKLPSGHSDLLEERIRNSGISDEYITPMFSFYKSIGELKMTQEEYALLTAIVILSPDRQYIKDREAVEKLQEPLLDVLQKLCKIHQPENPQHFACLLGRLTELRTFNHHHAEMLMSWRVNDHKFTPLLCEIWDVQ
# Sequence of Signal transducer and activator of transcription 3 (Homo sapiens) (P40763 whole entry, looked up): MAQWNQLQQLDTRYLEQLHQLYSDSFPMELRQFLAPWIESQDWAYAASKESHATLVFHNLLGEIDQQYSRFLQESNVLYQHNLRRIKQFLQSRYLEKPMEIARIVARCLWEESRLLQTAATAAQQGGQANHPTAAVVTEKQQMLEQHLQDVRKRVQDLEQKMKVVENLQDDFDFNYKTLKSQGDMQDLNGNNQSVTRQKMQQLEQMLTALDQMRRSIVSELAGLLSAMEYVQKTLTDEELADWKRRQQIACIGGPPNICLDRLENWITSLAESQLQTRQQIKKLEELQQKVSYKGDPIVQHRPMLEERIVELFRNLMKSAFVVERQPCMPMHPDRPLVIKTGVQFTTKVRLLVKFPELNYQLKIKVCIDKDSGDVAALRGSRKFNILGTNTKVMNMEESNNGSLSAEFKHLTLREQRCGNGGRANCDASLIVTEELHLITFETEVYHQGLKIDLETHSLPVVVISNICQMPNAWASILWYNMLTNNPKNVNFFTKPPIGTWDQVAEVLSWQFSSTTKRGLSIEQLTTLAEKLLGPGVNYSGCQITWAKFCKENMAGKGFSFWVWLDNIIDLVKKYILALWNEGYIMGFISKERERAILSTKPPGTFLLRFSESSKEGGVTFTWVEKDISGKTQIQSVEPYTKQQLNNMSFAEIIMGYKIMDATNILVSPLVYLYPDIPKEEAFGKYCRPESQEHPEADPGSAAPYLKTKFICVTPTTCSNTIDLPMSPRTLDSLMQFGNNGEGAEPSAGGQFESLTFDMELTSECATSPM
structure (smiles),measurement,setting,value
CC(C)OC(=O)Nc1cccc(Cl)c1,outcome,[1],inactive
same,outcome,[2],inactive
same,outcome,[3],inactive
same,outcome,[4],inactive
same,outcome,[5],inactive
same,outcome,[6],inactive
same,outcome,[7],inactive
same,outcome,[8],inactive
same,AC50,[9],50 µM (active)
same,outcome,[10],inactive
same,AC50,[11],15.5 µM (active)
same,AC50,[12],47.1 µM (active)
same,outcome,[13],inactive
same,outcome,[14],inactive
same,outcome,[15],inactive
same,outcome,[16],inactive
O=C(O)C(F)(F)C(F)(F)C(F)(F)C(F)(F)C(F)(F)C(F)(F)C(F)(F)F,outcome,[1],inactive
same,outcome,[3],inactive
same,outcome,[4],inactive
same,outcome,[5],inactive
same,outcome,[6],inactive
same,outcome,[7],inactive
same,outcome,[9],inactive
same,outcome,[10],inactive
same,AC50,[11],34.1 µM (active) and 41 µM (active) and 41.5 µM (active)
same,outcome,[11],inactive
same,outcome,[13],inactive
same,outcome,[14],inactive
same,outcome,[15],inactive
same,outcome,[16],inactive
CC[C@H](C)[C@H]1O[C@]2(C=C[C@@H]1C)C[C@@H]1C[C@@H](C/C=C(\C)[C@@H](O[C@H]3C[C@H](OC)[C@@H](O[C@H]4C[C@H](OC)[C@@H](O)[C@H](C)O4)[C@H](C)O3)[C@@H](C)/C=C/C=C3\CO[C@@H]4[C@H](O)C(C)=C[C@@H](C(=O)O1)[C@]34O)O2 (tested in a mixture with another compound),outcome,[1],inactive
same,outcome,[17],inactive
same,outcome,[3],inactive
same,outcome,[4],inactive
same,outcome,[5],inactive
same,outcome,[6],inactive
same,outcome,[7],inactive
same,outcome,[8],inactive
same,outcome,[9],inactive
same,outcome,[18],inactive
same,outcome,[10],inactive
same,AC50,[11],1.75 µM (active)
same,outcome,[13],inactive
same,outcome,[14],inactive
same,outcome,[15],inactive
same,outcome,[16],inactive
Cc1[nH]c(=O)n(C(C)(C)C)c(=O)c1Cl,outcome,[1],inactive
same,outcome,[2],inactive
same,outcome,[3],inactive
same,outcome,[4],inactive
same,outcome,[5],inactive
same,outcome,[6],inactive
same,outcome,[7],inactive
same,outcome,[8],inactive
same,AC50,[9],50 µM (active)
same,AC50,[18],80.8 µM (active)
same,outcome,[10],inactive
same,outcome,[11],inactive
same,outcome,[13],inactive
same,AC50,[14],50 µM (active)
same,outcome,[15],inactive
same,outcome,[16],inactive
O=S(=O)(O)C(F)(F)C(F)(F)C(F)(F)C(F)(F)C(F)(F)C(F)(F)C(F)(F)C(F)(F)F,outcome,[1],inactive
same,outcome,[3],inactive
same,AC50,[4],53.6 µM (active)
same,outcome,[4],inactive
same,outcome,[5],inactive
same,AC50,[6],84 µM (active)
same,outcome,[6],inactive
same,AC50,[7],24.7 µM (active) and 208 µM (active) and 272 µM (active)
same,outcome,[7],inactive
same,AC50,[8],182 µM (active) and 54.8 µM (active)
same,outcome,[8],inactive
same,outcome,[9],inactive
same,outcome,[10],inactive
same,AC50,[13],52.8 µM (active)
same,outcome,[13],inactive
same,AC50,[14],26.5 µM (active) and 53.3 µM (active)
same,outcome,[14],inactive
same,AC50,[15],68.7 µM (active)
same,outcome,[15],inactive
same,AC50,[16],55.9 µM (active)
same,outcome,[16],inactive
COP(=O)(OC)OC=C(Cl)Cl,outcome,[1],inactive
same,AC50,[3],50 µM (active)
same,outcome,[4],inactive
same,outcome,[5],inactive
same,outcome,[6],inactive
same,outcome,[7],inactive
same,outcome,[8],inactive
same,AC50,[9],36.7 µM (active)
same,outcome,[10],inactive
same,AC50,[11],21.8 µM (active)
same,AC50,[12],22.9 µM (active)
same,outcome,[13],inactive
same,outcome,[14],inactive
same,outcome,[15],inactive
same,outcome,[19],inactive
same,outcome,[16],inactive
CCCN(CCC)c1c([N+](=O)[O-])cc(C(F)(F)F)cc1[N+](=O)[O-],outcome,[1],inactive
same,outcome,[2],inactive
same,outcome,[3],inactive
same,outcome,[4],inactive
same,outcome,[5],inactive
same,outcome,[6],inactive
same,outcome,[7],inactive
same,outcome,[8],inactive
same,outcome,[9],inactive
same,outcome,[18],inactive
same,outcome,[10],inactive
same,AC50,[11],6.82 µM (active)
same,outcome,[12],inactive
same,outcome,[13],inactive
same,outcome,[14],inactive
same,outcome,[15],inactive
same,outcome,[16],inactive
COC(=O)c1ccccc1S(=O)(=O)NC(=O)Nc1nc(C)nc(OC)n1,outcome,[1],inactive
same,outcome,[2],inactive
same,outcome,[3],inactive
same,outcome,[4],inactive
same,outcome,[5],inactive
same,outcome,[6],inactive
same,outcome,[7],inactive
same,outcome,[8],inactive
same,outcome,[9],inactive
same,outcome,[10],inactive
same,outcome,[11],inactive
same,outcome,[13],inactive
same,outcome,[14],inactive
same,outcome,[15],inactive
same,outcome,[16],inactive
